Compound activity: PubChem BioAssay, NMMLSC
Most compounds without a hit are left out; they make up all but 0.93% or so of the library.
MEP2-GFP yeast = modulators of MEP2-GFP levels in yeast, primary screen, S. cerevisiae, multiplex flow cytometry, MLPCN library; S. cerevisiae MEP2-GFP strain, 3 h; 100% = DMSO control level; GFP response vs DMSO, % at 10 µM; actives 0.51% (n = 330,000);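 active = GFP response versus DMSO above a set limit, roughly screen mean plus 3 SD, cut at about 180% in these data; inconclusive = fewer than 70 cells counted for a yeast strain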;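 note: median GFP fluorescence of the barcode-gated MEP2-GFP cells per well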
LAP4-GFP MLPCN = modulators of LAP4-GFP expression in yeast, primary screen, S. cerevisiae, multiplex flow cytometry, MLPCN library. 3 h; median GFP as percent of DMSO wells. GFP response vs DMSO, % at 10 µM. actives 0.34% (n = 320,000). AID 2023, 2009;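 active = GFP response vs DMSO above a set limit, about the screen mean plus 3 SD, cut at about 150% in these data; inconclusive = under 70 cell events counted for the yeast strain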
RPL19A TOR yeast = RPL19A-GFP expression modulators in yeast, primary screen, cell-based, S. cerevisiae, multiplex flow cytometry, MLPCN; S. cerevisiae RPL19A-GFP strain, 3 h; active compounds read low; percent response vs DMSO, % at 10 µM; actives 0.3% (n = 330,000);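 active = percent response vs DMSO below 50%; inconclusive = fewer than 70 events counted for the yeast strain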;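 note: median channel GFP fluorescence of the barcoded RPL19A-GFP strain; lower means less RPL19A-GFP as with rapamycin TOR inhibition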
AGP1-GFP MLPCN = modulators of AGP1-GFP expression in yeast TOR pathway, primary screen, cell-based, multiplex flow cytometry, S. cerevisiae, MLPCN library; AID 2066, 2009; actives 0.02% (n = 320,000); GFP response vs DMSO, % at 10 µM; 3 h; GFP as percent of DMSO wells;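 active = GFP response relative to DMSO above a set limit, near screen average plus 3 SD, cut at about 150% in these data; inconclusive = fewer than 70 cells counted for the yeast strain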;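 note: median GFP channel fluorescence of the gated AGP1 strain per well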
CIT2-GFP yeast = modulators of CIT2-GFP expression in yeast, primary screen, S. cerevisiae, GFP fusion, multiplex flow cytometry, MLPCN library. S. cerevisiae CIT2-GFP strain, 3 h; 100 means same as DMSO wells. GFP response vs DMSO, % at 10 µM. actives 0.065% (n = 320,000). AID 2029, 2009;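 active = GFP response relative to DMSO above a set limit, near the screen mean plus 3 SD, cut at about 150% in these data; inconclusive = Fewer than 70 cells measured for a yeast strain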;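 note: ratio of well median GFP fluorescence to mean of DMSO wells on the plate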
A number is an active result; i = inactive; ? = inconclusive; nt = no result given; [ ] = dose if it differs, or a comment.

SMILES	MEP2-GFP yeast	LAP4-GFP MLPCN	RPL19A TOR yeast	AGP1-GFP MLPCN	CIT2-GFP yeast
Cc1cccc(OCCCC(=O)NNC(=O)c2ccc(F)cc2)c1	i	i	i	i	i
CCOC(=O)c1ccc(NC(=O)c2ccc3c(c2)C(=O)N(Cc2cccnc2)C3=O)cc1	i	168	i	i	i
CCOC(=O)c1cnn(-c2nc(SC)nc3sc4c(c23)CCCC4)c1N	187[may fluoresce violet]	i	i	nt	?
CSc1sc(C(=O)NCC2CC2)cc1S(=O)(=O)C(C)C	i	i	i	i	i
C/C(=N/NC(N)=S)c1cc2ccc(O)cc2oc1=O	?	i	20[may fluoresce violet]	?	?
O=C(Oc1ccc(-n2cnnn2)cc1)c1ccccc1	i	i	i	i	i
Cc1[nH]ncc1-c1ccccc1Cl	336[may fluoresce violet]	i	48[may fluoresce violet]	i	?
CC(NC(=O)c1ccncc1)c1ccc(Br)cc1 (stereo not given)	i	i	i	i	i
CCOC(=O)CC1COCCN1Cc1cn(C)nc1-c1ccccc1F (stereo not given)	199.2[may fluoresce violet]	i	17.4[may fluoresce violet]	?	?
COc1ccc(S(=O)(=O)NCC(=O)N(CC(=O)NCc2ccco2)Cc2ccc(F)cc2)cc1	186.9	i	i	i	i
Cc1cc(C)nc(SCC(=O)NCC2COc3ccccc3O2)n1 (stereo not given)	i	i	i	i	i
Cc1ccc(N=Nc2ccc(O)c3ncccc23)cc1C	i	i	i	i	i
Cc1ccc(S(=O)(=O)NCC(=O)N(CC(=O)NCc2ccco2)Cc2ccc(F)cc2)cc1	278.9[may fluoresce violet]	i	i	i	?
Brc1cc(Br)c2nc(-c3cccs3)ccc2c1	i	151	i	i	i
CNC(=S)N/N=C/c1ccco1	i	i	i	i	i
Cc1cccc(C(=O)NNC(=O)Nc2ccccc2)c1	i	i	i	i	i
O=C(Nc1ccc(COc2ccccc2)cc1)Nc1cccc(C(=O)O)c1	800[may fluoresce violet]	i	30[may fluoresce violet]	?	?
CCOc1ccc(NC(=O)CCC(=O)NNC(=O)COc2ccc(C)cc2Br)cc1	?	?	46.1[may fluoresce violet]	?	?
Cn1c(=O)cc(SCC(=O)NCC2COc3ccccc3O2)c2ccccc21 (stereo not given)	397[may fluoresce violet]	i	i	i	?
COC(=O)c1cccc(NC(=O)Nc2ccc(Cl)cc2Cl)c1	721[may fluoresce violet]	i	i	i	?
CN1CCSc2ccc(C(=O)Nc3cccc(F)c3)cc21	i	153.2	i	i	i
COc1ccc(OCc2nnc(SCC(=O)Nc3ccc(C)cc3)o2)cc1	195[may fluoresce violet]	i	i	i	?
Cc1ccc(C=C2C(Cl)=C(Cl)C(Cl)=C2Cl)cc1	i	155	i	i	i
COC(=O)c1ccccc1C(=O)N1CCOCCN(C(=O)c2ccccc2C(=O)OC)CCOCC1	188.2[may fluoresce violet]	i	30.8[may fluoresce violet]	?	?
CCc1cc(=O)oc2c(CNCc3ccc(OC)cc3OC)c(O)c(Cl)cc12	407[may fluoresce violet]	i	i	i	?
SMILES	MEP2-GFP yeast	LAP4-GFP MLPCN	RPL19A TOR yeast	AGP1-GFP MLPCN	CIT2-GFP yeast
O=C(N/N=C/c1cccnc1)C1CC1(c1ccccc1)c1ccccc1 (stereo not given)	i	i	i	i	i
CC(C)C[C@@H](CSc1ccccc1)N1CCN(CC(C)C)CCC1=O	341[may fluoresce violet]	i	37[may fluoresce violet]	?	?
CCN(CC)C(=O)Cn1cc(C(=O)C(=O)NCCc2ccc(S(N)(=O)=O)cc2)c2ccccc21	i	i	i	i	i
CC1CCN(S(=O)(=O)c2ccc3c(c2)N(CC(=O)NCCN2C(C)CCCC2C)C(=O)CS3)CC1 (stereo not given)	i	i	i	i	i
O=C1c2cccc3c(N4CCCCC4)ccc(c23)C(=O)N1c1ccccn1	i	i	i	i	i
Cc1cccc(-c2nnc(SCC(=O)NC3CC3)n2C)c1	i	i	i	i	i
C=C(C)[C@@H]1CCC2(C(=O)O)CC[C@]3(C)[C@H](CC[C@@H]4[C@@]5(C)CCC(=O)C(C)(C)[C@@H]5CC[C@]43C)[C@@H]12 (stereo not given in full)	i	i	i	i	i
O=C(c1ccc(O)cc1)c1ccc(O)cc1O	i	i	i	i	i
Cc1cc(C)nc(/N=C(\NC(=O)C(C)(C)C)Nc2ccc(F)cc2)n1	469.6[may fluoresce violet]	i	48.2[may fluoresce violet]	?	?
